According to the supplement of paper PMC7695840:
Structures can show the parent of a compound that is named as a salt.

tested on: Staphylococcus aureus MW2 (mecA+); test: normalized DsRed fluorescence (growth of mecA+ strain) (fraction of control range); higher = more growth of mecA+ strain; settings: compound concentration: 150 uM; cefoxitin: subinhibitory; fluorescent label: DsRed
How it was run: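 A 1:1 mix of pre-induced S. aureus MW2 cells, DsRed-labeled with the gene and GFP-labeled without it, was grown in LB with a daily-set subinhibitory antibiotic dose on 150 μM compound (1.5% DMSO) in 1536-well plates, single replicate. Growth lasted 20 h at 37 °C, 90% humidity, without shaking, and DsRed (540/590) and GFP (485/520) were then read. Channels were scaled per plate to single-strain control medians, and plates with high untreated ratios and rows with DsRed/GFP >10 were removed.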

Going from `Cc1nccn1CC1CCc2c(c3ccccc3n2C)C1=O` (stereo unspecified) to `CN1CCC(=C2c3ccccc3CC(=O)c3sccc32)CC1` [Ketotifen fumarate (Zaditor)], the “normalized DsRed fluorescence” value rises from 0.626 to 0.799.

First: COC(=O)Nc1nc2cc(C(=O)c3ccc(F)cc3)ccc2[nH]1
Second: COc1ccc2[nH]cc(CCNC(C)=O)c2c1 [Melatonin]
The “normalized DsRed fluorescence” value of the first is lower: 0.661 for the first, 0.734 for the second.

Compared with `CCN(CC)CCNC(=O)c1cc(Cl)c(N)cc1OC`, `Cc1ncc(C[n+]2csc(CCO)c2C)c(N)n1` is higher in “normalized DsRed fluorescence” value: 0.756 for the first, 1.23 for the second.

Going from `Cc1ncc([N+](=O)[O-])n1CC(O)CCl` (stereo unspecified) to `NC[C@H](O)c1ccc(O)c(O)c1`, the “normalized DsRed fluorescence” value rises from 0.705 to 1.06.

Going from `OCCOCCN1CCN(C2=Nc3ccccc3Sc3ccccc32)CC1` [Quetiapine fumarate (Seroquel)] to `CN1CCOC(c2ccccc2)c2ccccc2C1` (stereo unspecified), the “normalized DsRed fluorescence” value falls from 1.15 to 0.81.

Compared with `O=C(O)CCCCCCCC(=O)O`, `CCOC(=O)[C@H](CCc1ccccc1)N[C@H]1CS[C@H](c2cccs2)CN(CC(=O)O)C1=O` [Temocapril HCl] is higher in “normalized DsRed fluorescence” value: 0.443 for the first, 0.936 for the second.

Going from `CCC1(C)OC(=O)N(C)C1=O` (stereo unspecified) to `O=C1C(O)=C([C@H]2CC[C@H](c3ccc(Cl)cc3)CC2)C(=O)c2ccccc21` [Atovaquone (Atavaquone)], the “normalized DsRed fluorescence” value falls from 0.876 to 0.498.

First: CC[C@]1(O)C[C@H]2CN(CCc3c([nH]c4ccccc34)[C@@](C(=O)OC)(c3cc4c(cc3OC)N(C=O)[C@H]3[C@@](O)(C(=O)OC)[C@H](OC(C)=O)[C@]5(CC)C=CCN6CC[C@]43[C@@H]65)C2)C1
Second: Cc1cn[nH]c1
The “normalized DsRed fluorescence” value of the first is lower: 0.633 for the first, 0.838 for the second.
